Compound activity deposited in PubChem by National Center for Advancing Translational Sciences (NCATS).
In the library only some 2.6% were active in any assay of this set; here they are far more common.
p53ts 32C kill: cytotoxicity in p53ts cells at permissive temperature | H1299-p53A138V at 32C, ATP luminescence viability, 24 h | Potency, µM (doses to about 46.1 µM), hits mostly cytotoxic | 130,000 compounds, 0.93% hits | AID 924; note: nearly all actives have a fitted effect of over 55% in size
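H1299-p53 A138V cells (temperature-sensitive p53) exposed 24 h to up to 46 uM compound at 32C, where p53 is wild-type in conformation. Viability read as ATP luminescence and normalised to DMSO and 100 uM tamoxifen. AC50 fitted with the Hill equation.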
p53ts 39C kill: p53ts cell cytotoxicity, nonpermissive temperature. H1299-p53A138V viability at 39C, ATP luminescence, 24 h. Potency, µM (series often up to 46.1 µM), usual class: cytotoxic. 130,000 compounds, 1.5% hits; note: nearly all actives have a fitted effect of over 55% in size
FLuc inh: blocks Photinus pyralis firefly luciferase activity; P08659; purified firefly luciferase, luminescence, 8 min; Potency, µM (top dose mostly 57.1 µM), most hits filed as inhibitors; 72,000 compounds, 2.2% hits; AID 411; note: nearly all actives have a fitted effect of over 40% in size
Target sequence (P08659 whole entry, looked up): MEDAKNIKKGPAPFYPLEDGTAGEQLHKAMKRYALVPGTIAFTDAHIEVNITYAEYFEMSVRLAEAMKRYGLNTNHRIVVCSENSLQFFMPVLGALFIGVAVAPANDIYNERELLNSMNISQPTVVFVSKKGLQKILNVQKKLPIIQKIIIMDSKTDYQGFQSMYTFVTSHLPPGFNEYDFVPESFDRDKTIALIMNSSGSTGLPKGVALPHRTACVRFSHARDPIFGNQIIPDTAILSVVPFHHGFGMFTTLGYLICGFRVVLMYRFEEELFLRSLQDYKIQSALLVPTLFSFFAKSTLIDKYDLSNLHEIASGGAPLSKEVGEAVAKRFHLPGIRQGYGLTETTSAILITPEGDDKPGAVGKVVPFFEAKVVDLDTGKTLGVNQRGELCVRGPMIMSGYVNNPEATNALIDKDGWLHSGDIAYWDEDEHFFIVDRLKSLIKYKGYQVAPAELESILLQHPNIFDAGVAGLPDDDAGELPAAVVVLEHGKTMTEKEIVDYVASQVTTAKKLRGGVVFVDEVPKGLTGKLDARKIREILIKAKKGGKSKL
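Titration-based qHTS; buffer 50 mM imidazole pH 7.2, 50 mM KCl, 7 mM MgCl2, 10 uM ATP, 0.01% Tween 20, 0.05% BSA; luciferase/luciferin detector mix added after compound; 8 min, ambient; luminescence.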
Large screens that a line does not name were inactive; ! = a repeat was not active. Calls come from the whole dose curve; as a rule, active = well fitted curve in the direction sought with a large enough effect; inconclusive = small, poorly fitted or top-dose-only effect, or another doubt; inactive = no such curve, though single readings can be large; an effect the other way counts as inactive or inconclusive.

CN(C)S(=O)(=O)c1ccc(C(=O)Nc2ccc(-n3nncc3-c3ccccc3)cc2)cc1	none (no result: FLuc inh)
Cc1ccc(C)c(N2CCN(C(=O)c3cc(S(=O)(=O)N4CCCC4)c[nH]3)CC2)c1	none (no result: FLuc inh)
Cc1c(Cl)cccc1-n1ncc(C(=O)Nc2ccc(F)cc2F)c1C1CCN(C(=O)OC(C)(C)C)CC1	none (no result: FLuc inh)
COc1ccc(NC(=O)CSc2nnc(N)s2)cc1	none (no result: FLuc inh)
COC(=O)Cc1ccc(NC(=O)c2ccc(Br)o2)cc1	p53ts 39C kill inconclusive
CCN(CC)C(C)CN1c2ccccc2Sc2ccccc21 (centres undefined)	p53ts 39C kill 25µM (no result: FLuc inh)
Fc1ccc(-c2cc3nc4c(c(N5CCOCC5)n3n2)CCCC4)cc1	none
O=C(CSc1nnc(-c2ccc(Cl)cc2)o1)c1ccc([N+](=O)[O-])cc1	none (no result: FLuc inh)
COc1ccc(OC)c(NC(=O)Cn2ncc3c2-c2ccccc2OC3)c1	none (no result: FLuc inh)
O=C(NCC1CCN(Cc2cccc(Cl)c2)CC1)Nc1cc(Cl)ccc1Cl	p53ts 32C kill inconclusive, p53ts 39C kill 13µM (no result: FLuc inh)
COc1nc(-c2ccccc2)ccc1-c1noc(C)n1	none
CCn1c(=O)c(C(=O)Nc2ccc(C(C)=O)cc2)nc2ccccc21	p53ts 32C kill 10µM, p53ts 39C kill 13µM (no result: FLuc inh)
COc1ccccc1NC(=O)c1oc2ccccc2c1NC(=O)C1CCCCC1	none (no result: FLuc inh)
Cc1cc(C)cc(NC(=O)CSc2oc(-c3ccccc3)nc2S(=O)(=O)c2ccccc2)c1	p53ts 39C kill inconclusive (no result: FLuc inh)
O=C(Nc1ccc(Cl)cc1)c1cc(S(=O)(=O)NC2CCCCCC2)ccc1F	p53ts 39C kill 13µM (no result: FLuc inh)
O=C(Nc1nc2ccc(Cl)cc2s1)c1ccc(Br)o1	FLuc inh 12.6µM
COCCn1c(C)cc(C(=O)CSc2ncn[nH]2)c1C	p53ts 32C kill inconclusive
CCc1cc(C(C)=O)c(O)cc1OCCCCCC(C)(C)c1nn[nH]n1	none (no result: FLuc inh)
C/C(=N\NC(=O)c1ccncc1)c1ccc2ccccc2c1O	p53ts 32C kill inconclusive, p53ts 39C kill 2µM
CCCCOC(=O)Nc1nc2ccc(OC)cc2s1	none
CCOC(=O)c1ccc(N2C(=O)c3n[nH]c(-c4cccs4)c3C2c2ccc(C(C)C)cc2)cc1 (centres undefined)	p53ts 32C kill inconclusive, p53ts 39C kill 10µM (no result: FLuc inh)
CCOC(=O)N1CCc2c(sc3c2c(=O)n(-c2ccc(CC)cc2)c(=O)n3Cc2ccc(F)cc2Cl)C1	none (no result: FLuc inh)
COc1ccc(/C=N/n2cc(-c3ccccc3)nc2N)cc1	none
COc1ccccc1-c1cc(=O)c2cccc(OC)c2o1	none (no result: FLuc inh)
O=C(Nc1ccccc1)Nc1ccccn1	none
O=C(OCC(=O)c1ccccc1Br)c1ccccn1	FLuc inh 12.6µM
Cc1ccsc1C(=O)NC(C)c1ccc2c(c1)OCO2 (centres undefined)	none (no result: FLuc inh)
O=C(O)c1ccccc1C(=O)Nc1ccccn1	none
CCC(=O)Nc1cccc(NC(=O)c2cc3ccccc3o2)c1	p53ts 32C kill 10µM, p53ts 39C kill 12.6µM, FLuc inh 3.98µM
Cc1ccc(CNS(=O)(=O)c2ccc3[nH]c4c(c3c2)CCCC4)cc1	none (no result: p53ts 39C kill, FLuc inh)
Oc1ccccc1OCc1nc2ccccc2s1	FLuc inh 20µM
COc1ccc(-n2c(=O)c3sc4ccccc4c3n(C)c2=O)cc1	none (no result: FLuc inh)
O=C(c1ccc(Br)o1)N1CCN(c2ccc3nnc(-c4ccccc4)n3n2)CC1	p53ts 32C kill 13µM
COc1cccc(NC(=O)CSc2nnc(-c3cccc(OC)c3)o2)c1	p53ts 32C kill 13µM, p53ts 39C kill 10µM (no result: FLuc inh)
CCN(Cc1ccccc1)C(=O)c1cc2ccc3cccnc3c2[nH]1	p53ts 32C kill inconclusive, p53ts 39C kill 31.6µM (no result: FLuc inh)
CCOC(=O)c1cccc(NC(=O)c2oc3c(c2C)-c2nn(CC)cc2CC3)c1	p53ts 39C kill inconclusive (no result: FLuc inh)
COc1ccc(Cl)cc1NC(=O)c1noc2c1CCc1ccccc1-2	none (no result: FLuc inh)
CCc1ccc(O)c(N=Cc2ccccc2O)c1	none
CC(C)Cc1cc(C(=O)Nc2cc(Cl)ccc2Cl)no1	none
COc1ccc(OC)c(NC(=O)Nc2cccc(OCc3cc(=O)n4cc(C)ccc4n3)c2)c1	p53ts 32C kill 6.3µM, p53ts 39C kill 6.3µM (no result: FLuc inh)
COc1ccc(CNC(=O)CCCc2nnc3n(C(C)C)c(=O)c4sccc4n23)cc1	none (no result: FLuc inh)
CCN(c1cc(C)cc(C)c1)S(=O)(=O)c1nnc(NC(=O)c2cccc(F)c2)s1	none (no result: FLuc inh)
COc1ccc(Nc2nc3c(S(=O)(=O)c4ccccc4)nnn3c3ccc(Cl)cc23)cc1OC	none (no result: FLuc inh)
CN(C)Cc1ccc(-c2cc3onc(-c4ccccc4)c3c(=O)n2C)cc1	FLuc inh 3.98µM
CC(C)C(=O)NC(c1ccco1)c1ccc2cccnc2c1O (centres undefined)	p53ts 39C kill 3.98µM
COc1ccc(CC(=O)Nc2sc3c(c2C(=O)Nc2ccc(C)cc2)CCCCC3)cc1	none (no result: FLuc inh)
COc1ccc(NC(=O)Nc2ccccc2OCc2cc(=O)n3ccccc3n2)c(OC)c1	p53ts 32C kill inconclusive, p53ts 39C kill 16µM (no result: FLuc inh)
COc1ccc2sc(NC(C)=O)nc2c1	none
CCC(Nc1ccc(-c2nc(-c3ccco3)no2)cc1[N+](=O)[O-])c1ccccc1 (centres undefined)	none (no result: FLuc inh)
CC1CCN(C(=O)CSc2c3c(nc4cc(Cl)ccc24)CCCC3)CC1	p53ts 39C kill 16µM (no result: FLuc inh)
COc1ccc(Nc2nc3c(S(=O)(=O)c4ccccc4)nnn3c3ccc(Cl)cc23)cc1	p53ts 32C kill inconclusive, p53ts 39C kill 10µM (no result: FLuc inh)
CCn1cc(C(=O)NCc2ccc(F)cc2)c(=O)c2cc(S(=O)(=O)N(C)C)ccc21	none (no result: FLuc inh)
O=C(Nc1ccc(NC(=O)C2CC2)nc1)c1ccncc1	none
Cc1ccc2nc(NC(=O)c3cc(=O)c4cc(C)c(C)cc4o3)sc2c1	none (no result: FLuc inh)
O=C(NC1CCCC1)c1ccc2c(=O)n(Cc3ccccc3)c(SCc3ccc([N+](=O)[O-])cc3)nc2c1	none (no result: FLuc inh)
COC(=O)c1ccc(NC(=O)C(=O)NCCc2csc(-c3ccc(F)cc3)n2)cc1	none (no result: FLuc inh)
O=c1c(-c2cccs2)nc2cnc(N3CCNCC3)nc2n1Cc1cccs1	p53ts 32C kill inconclusive, p53ts 39C kill inconclusive
Cc1ccc(C(=O)Nc2sc3c(c2C(=O)O)CCCCC3)o1	p53ts 32C kill 7.9µM, p53ts 39C kill 6.3µM, FLuc inh 20µM
Cc1ccc(O)c(N=CC2=C(O)c3ccccc3C2=O)c1	p53ts 32C kill inconclusive, p53ts 39C kill inconclusive, FLuc inh 25µM
CCCC(=O)Nc1nc(-c2ccc3c(c2)OCCO3)cs1	none
COc1ccc(CCCO[C@@H](Cn2ccnc2)c2ccc(OC)cc2)cc1	p53ts 32C kill inconclusive, p53ts 39C kill 32µM
Cc1ccccc1OCCCCn1c(CCNC(=O)C(C)(C)C)nc2ccccc21	p53ts 39C kill inconclusive (no result: FLuc inh)
COc1cc(O)c(C(=O)/C=C/c2ccc(OC)c(O)c2)c(OC)c1	p53ts 32C kill 10µM (no result: FLuc inh)
Cc1cc(N2CCN(C)CC2)nc2ccc(NC(=O)c3ccc(Br)o3)cc12	none
O=C(Nc1nc2c(s1)CCCC2)c1ccc2ncsc2c1	p53ts 32C kill inconclusive, p53ts 39C kill inconclusive, FLuc inh 3.2µM
Cc1ccc(-n2c(SCc3ccccc3C)nc3[nH]ncc3c2=O)cc1C	p53ts 39C kill 25µM (no result: FLuc inh)
Cc1cccc(C(=O)Nc2nnc(SCc3cc(=O)n4cccc(C)c4n3)s2)c1	none (no result: FLuc inh)
CN(C)C(=O)c1ccc(-c2nc(Nc3ccccc3)c3ccccc3n2)cc1	p53ts 32C kill inconclusive, p53ts 39C kill inconclusive
Cc1ccc(-n2nc(C(=O)N3CCN(c4ccccc4F)CC3)c3c4ccccc4n(C)c3c2=O)cc1	none (no result: FLuc inh)
